Measurements from the supplement of paper PMC4466140.

Biological target: AgAbp1
Assay: SPOT peptide array binding signal intensity (averaged, normalized) (arbitrary units (background-subtracted, floor 0; scale differs between SH3 domains)); higher = stronger binding of the SH3 domain to the peptide
How it was run: (§1)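 Spot intensities were captured after detection with anti-GST antibody, an HRP-linked anti-mouse secondary and luminol, and quantified with Genespotter. The probes were GST-fused SH3 domains from four yeast species, produced in E. coli BL21(DE3), purified on glutathione Sepharose and incubated at 10 μg/ml overnight at 4°C on cellulose-bound synthetic 15-mer peptides with cysteines replaced by serines. Binding signal is the normalized, background-subtracted spot intensity averaged over replicates, and its arbitrary units differ between domains.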

Binder	SPOT peptide array binding signal intensity
GRLRPKRIAPWHLIQ	84.5

Biological target: AgBbc1
Assay: as above
How it was run: as §1

Binder	SPOT peptide array binding signal intensity
GRLRPKRIAPWHLIQ	22.8

Biological target: AgBem1-D1
Assay: as above
How it was run: as §1

Binder	SPOT peptide array binding signal intensity
GRLRPKRIAPWHLIQ	21

Biological target: AgBzz1-D1
Assay: as above
How it was run: as §1

Binder	SPOT peptide array binding signal intensity
GRLRPKRIAPWHLIQ	22

Biological target: AgBzz1-D2
Assay: as above
How it was run: as §1

Binder	SPOT peptide array binding signal intensity
GRLRPKRIAPWHLIQ	15.5

Biological target: AgCyk3
Assay: as above
How it was run: as §1

Binder	SPOT peptide array binding signal intensity
GRLRPKRIAPWHLIQ	4

Biological target: AgFus1
Assay: as above
How it was run: as §1

Binder	SPOT peptide array binding signal intensity
GRLRPKRIAPWHLIQ	106

Biological target: AgHof1
Assay: as above
How it was run: as §1

Binder	SPOT peptide array binding signal intensity
GRLRPKRIAPWHLIQ	15

Biological target: AgHse1
Assay: as above
How it was run: as §1

Binder	SPOT peptide array binding signal intensity
GRLRPKRIAPWHLIQ	542

Biological target: AgLsb1
Assay: as above
How it was run: as §1

Binder	SPOT peptide array binding signal intensity
GRLRPKRIAPWHLIQ	≤ 0

Biological target: AgLsb4
Assay: as above
How it was run: as §1

Binder	SPOT peptide array binding signal intensity
GRLRPKRIAPWHLIQ	36

Biological target: AgMyo5
Assay: as above
How it was run: as §1

Binder	SPOT peptide array binding signal intensity
GRLRPKRIAPWHLIQ	0.5

Biological target: AgNbp2
Assay: as above
How it was run: as §1

Binder	SPOT peptide array binding signal intensity
GRLRPKRIAPWHLIQ	590

Biological target: AgRvs167
Assay: as above
How it was run: as §1

Binder	SPOT peptide array binding signal intensity
GRLRPKRIAPWHLIQ	3.83

Biological target: AgSho1
Assay: as above
How it was run: as §1

Binder	SPOT peptide array binding signal intensity
GRLRPKRIAPWHLIQ	≤ 0

Biological target: AgSla1-D1-D2
Assay: as above
How it was run: as §1

Binder	SPOT peptide array binding signal intensity
GRLRPKRIAPWHLIQ	44

Biological target: AgSla1-D3
Assay: as above
How it was run: as §1

Binder	SPOT peptide array binding signal intensity
GRLRPKRIAPWHLIQ	2.5

Biological target: CaAbp1-D1
Assay: as above
How it was run: as §1

Binder	SPOT peptide array binding signal intensity
GRLRPKRIAPWHLIQ	1010

Biological target: CaAbp1-D2
Assay: as above
How it was run: as §1

Binder	SPOT peptide array binding signal intensity
GRLRPKRIAPWHLIQ	666

Biological target: CaBbc1
Assay: as above
How it was run: as §1

Binder	SPOT peptide array binding signal intensity
GRLRPKRIAPWHLIQ	156

Biological target: CaBem1-D1
Assay: as above
How it was run: as §1

Binder	SPOT peptide array binding signal intensity
GRLRPKRIAPWHLIQ	26

Biological target: CaBzz1-D1
Assay: as above
How it was run: as §1

Binder	SPOT peptide array binding signal intensity
GRLRPKRIAPWHLIQ	73

Biological target: CaBzz1-D2
Assay: as above
How it was run: as §1

Binder	SPOT peptide array binding signal intensity
GRLRPKRIAPWHLIQ	79.2

Biological target: CaCyk3
Assay: as above
How it was run: as §1

Binder	SPOT peptide array binding signal intensity
GRLRPKRIAPWHLIQ	112

Biological target: CaFus1
Assay: as above
How it was run: as §1

Binder	SPOT peptide array binding signal intensity
GRLRPKRIAPWHLIQ	178

Biological target: CaHof1
Assay: as above
How it was run: as §1

Binder	SPOT peptide array binding signal intensity
GRLRPKRIAPWHLIQ	0.75

Biological target: CaHse1
Assay: as above
How it was run: as §1

Binder	SPOT peptide array binding signal intensity
GRLRPKRIAPWHLIQ	11.8

Biological target: CaLsb1
Assay: as above
How it was run: as §1

Binder	SPOT peptide array binding signal intensity
GRLRPKRIAPWHLIQ	≤ 0

Biological target: CaLsb4
Assay: as above
How it was run: as §1

Binder	SPOT peptide array binding signal intensity
GRLRPKRIAPWHLIQ	67

Biological target: CaMyo5
Assay: as above
How it was run: as §1

Binder	SPOT peptide array binding signal intensity
GRLRPKRIAPWHLIQ	2.5

Biological target: CaNbp2
Assay: as above
How it was run: as §1

Binder	SPOT peptide array binding signal intensity
GRLRPKRIAPWHLIQ	1940

Biological target: CaRvs167
Assay: as above
How it was run: as §1

Binder	SPOT peptide array binding signal intensity
GRLRPKRIAPWHLIQ	9.17

Biological target: CaRvs167-3
Assay: as above
How it was run: as §1

Binder	SPOT peptide array binding signal intensity
GRLRPKRIAPWHLIQ	49.2

Biological target: CaSho1
Assay: as above
How it was run: as §1

Binder	SPOT peptide array binding signal intensity
GRLRPKRIAPWHLIQ	174

Biological target: CaSla1-D1-D2
Assay: as above
How it was run: as §1

Binder	SPOT peptide array binding signal intensity
GRLRPKRIAPWHLIQ	143

Biological target: CaSla1-D3
Assay: as above
How it was run: as §1

Binder	SPOT peptide array binding signal intensity
GRLRPKRIAPWHLIQ	1

Biological target: ScAbp1
Assay: as above
How it was run: as §1

Binder	SPOT peptide array binding signal intensity
GRLRPKRIAPWHLIQ	13

Biological target: ScBbc1
Assay: as above
How it was run: as §1

Binder	SPOT peptide array binding signal intensity
GRLRPKRIAPWHLIQ	24.5

Biological target: ScBem1-D1
Assay: as above
How it was run: as §1

Binder	SPOT peptide array binding signal intensity
GRLRPKRIAPWHLIQ	8.5

Biological target: ScBzz1-D1
Assay: as above
How it was run: as §1

Binder	SPOT peptide array binding signal intensity
GRLRPKRIAPWHLIQ	0.5

Biological target: ScBzz1-D2
Assay: as above
How it was run: as §1

Binder	SPOT peptide array binding signal intensity
GRLRPKRIAPWHLIQ	3

Biological target: ScCyk3
Assay: as above
How it was run: as §1

Binder	SPOT peptide array binding signal intensity
GRLRPKRIAPWHLIQ	242

Biological target: ScFus1
Assay: as above
How it was run: as §1

Binder	SPOT peptide array binding signal intensity
GRLRPKRIAPWHLIQ	106

Biological target: ScHof1
Assay: as above
How it was run: as §1

Binder	SPOT peptide array binding signal intensity
GRLRPKRIAPWHLIQ	0.25

Biological target: ScHse1
Assay: as above
How it was run: as §1

Binder	SPOT peptide array binding signal intensity
GRLRPKRIAPWHLIQ	1020

Biological target: ScLsb1
Assay: as above
How it was run: as §1

Binder	SPOT peptide array binding signal intensity
GRLRPKRIAPWHLIQ	2.5

Biological target: ScLsb2
Assay: as above
How it was run: as §1

Binder	SPOT peptide array binding signal intensity
GRLRPKRIAPWHLIQ	2

Biological target: ScLsb3
Assay: as above
How it was run: as §1

Binder	SPOT peptide array binding signal intensity
GRLRPKRIAPWHLIQ	131

Biological target: ScLsb4
Assay: as above
How it was run: as §1

Binder	SPOT peptide array binding signal intensity
GRLRPKRIAPWHLIQ	2

Biological target: ScMyo3
Assay: as above
How it was run: as §1

Binder	SPOT peptide array binding signal intensity
GRLRPKRIAPWHLIQ	1

Biological target: ScMyo5
Assay: as above
How it was run: as §1

Binder	SPOT peptide array binding signal intensity
GRLRPKRIAPWHLIQ	1.5

Biological target: ScNbp2
Assay: as above
How it was run: as §1

Binder	SPOT peptide array binding signal intensity
GRLRPKRIAPWHLIQ	1940

Biological target: ScPex13
Assay: as above
How it was run: as §1

Binder	SPOT peptide array binding signal intensity
GRLRPKRIAPWHLIQ	10

Biological target: ScRvs167
Assay: as above
How it was run: as §1

Binder	SPOT peptide array binding signal intensity
GRLRPKRIAPWHLIQ	27.7

Biological target: ScSho1
Assay: as above
How it was run: as §1

Binder	SPOT peptide array binding signal intensity
GRLRPKRIAPWHLIQ	195

Biological target: ScSla1-D1-D2
Assay: as above
How it was run: as §1

Binder	SPOT peptide array binding signal intensity
GRLRPKRIAPWHLIQ	134

Biological target: ScSla1-D3
Assay: as above
How it was run: as §1

Binder	SPOT peptide array binding signal intensity
GRLRPKRIAPWHLIQ	5

Biological target: SpAbp1-D1
Assay: as above
How it was run: as §1

Binder	SPOT peptide array binding signal intensity
GRLRPKRIAPWHLIQ	226

Biological target: SpBbc1
Assay: as above
How it was run: as §1

Binder	SPOT peptide array binding signal intensity
GRLRPKRIAPWHLIQ	1

Biological target: SpBzz1-D1
Assay: as above
How it was run: as §1

Binder	SPOT peptide array binding signal intensity
GRLRPKRIAPWHLIQ	228

Biological target: SpBzz1-D2
Assay: as above
How it was run: as §1

Binder	SPOT peptide array binding signal intensity
GRLRPKRIAPWHLIQ	1.5

Biological target: SpCyk3
Assay: as above
How it was run: as §1

Binder	SPOT peptide array binding signal intensity
GRLRPKRIAPWHLIQ	7

Biological target: SpHof1
Assay: as above
How it was run: as §1

Binder	SPOT peptide array binding signal intensity
GRLRPKRIAPWHLIQ	70

Biological target: SpHof1-2
Assay: as above
How it was run: as §1

Binder	SPOT peptide array binding signal intensity
GRLRPKRIAPWHLIQ	1.5

Biological target: SpHof1-3
Assay: as above
How it was run: as §1

Binder	SPOT peptide array binding signal intensity
GRLRPKRIAPWHLIQ	299

Biological target: SpHse1
Assay: as above
How it was run: as §1

Binder	SPOT peptide array binding signal intensity
GRLRPKRIAPWHLIQ	309

Biological target: SpLsb1
Assay: as above
How it was run: as §1

Binder	SPOT peptide array binding signal intensity
GRLRPKRIAPWHLIQ	5.5

Biological target: SpLsb4
Assay: as above
How it was run: as §1

Binder	SPOT peptide array binding signal intensity
GRLRPKRIAPWHLIQ	95.5

Biological target: SpMyo1
Assay: as above
How it was run: as §1

Binder	SPOT peptide array binding signal intensity
GRLRPKRIAPWHLIQ	2.5

Biological target: SpNbp2
Assay: as above
How it was run: as §1

Binder	SPOT peptide array binding signal intensity
GRLRPKRIAPWHLIQ	110

Biological target: SpPex13
Assay: as above
How it was run: as §1

Binder	SPOT peptide array binding signal intensity
GRLRPKRIAPWHLIQ	4

Biological target: SpRvs167
Assay: as above
How it was run: as §1

Binder	SPOT peptide array binding signal intensity
GRLRPKRIAPWHLIQ	9

Biological target: SpSla1-D1-D2
Assay: as above
How it was run: as §1

Binder	SPOT peptide array binding signal intensity
GRLRPKRIAPWHLIQ	≤ 0

Biological target: SpSla1-D3
Assay: as above
How it was run: as §1

Binder	SPOT peptide array binding signal intensity
GRLRPKRIAPWHLIQ	≤ 0
